Results: PubChem BioAssay (NCATS)
Results filed as inconclusive are left out. Activity calls are given as the source filed them. Calls come from the whole dose curve; as a rule, active = well fitted cell-killing curve with a large enough effect; inconclusive = small, poorly fitted or top-dose-only effect, or effect the other way; inactive = no such curve, though single readings can be large or run the other way.

assay: Viability qHTS for spleen associated tyrosine kinase inhibitor (SYKi) drug resistant MV4-11 cells (AID 1963824); details: SYKi-resistant MV4-11 viability, CellTiter-Glo, 72 h; series mostly up to 45 µM; note: nearly all actives have a fitted effect of over 35% in size
Outline: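 SYK-inhibitor-resistant MV4-11 AML cells were seeded at 500 per well onto compound and cultured 72 hours (37 °C, 5% CO2). CellTiter-Glo was then added, and after 10 min at room temperature, luminescence gave viability.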
Potency is the fitted concentration of half-maximal effect.

With `CCCCC(=O)O[C@]1(C(=O)CO)CC[C@H]2[C@@H]3CCC4=CC(=O)CC[C@]4(C)[C@H]3[C@@H](O)C[C@@]21C` as the molecule, how does the Potency read?
Its Potency is “inactive”.

With `COC(=O)c1ccnc(-c2cc(C(=O)NCCc3ccccc3)ccn2)c1` as the molecule, how does the Potency read?
Its Potency is “inactive”.

With `COc1ccc(F)cc1-c1cc(NC(=O)[C@@H]2CCCNC2)ncc1Cl` as the molecule, how does the Potency read?
The Potency was 0.103 µM (active).

Which Potency does the source give for `CC(=O)O[C@H]1C[C@@]2(C)[C@@H](CC[C@H]3[C@@]4(C)C=CC(=O)[C@@H](C)[C@@H]4[C@H](OC(C)=O)C(=O)[C@@]32C)/C1=C(\CCC=C(C)C)C(=O)O` here?
Its Potency is “inactive”.

For `C=CC(=O)Nc1cccc(CN2C(=O)N(c3c(Cl)c(OC)cc(OC)c3Cl)Cc3cnc(NCCCCN(CC)CC)nc32)c1`, which Potency is on record?
Its Potency is 3.66 µM (active).

For `COc1ccnc(CS(=O)c2nc3cc(OC(F)F)ccc3[nH]2)c1OC` (stereo not drawn), which Potency is on record?
The Potency was “inactive”.

For `CC12CCC3c4ccc(O)cc4CCC3C1CC(OC1OC(C(=O)O)C(O)C(O)C1O)C2O` (stereo not drawn), which Potency is on record?
The Potency was “inactive”.

Which Potency does the source give for `c1ccc(-c2cnc(Nc3ccc(OCCN4CCCC4)cc3)s2)cc1` here?
The Potency was 0.0206 µM (active).

Which Potency does the source give for `CC(C)(O)/C=C/C(=O)[C@](C)(O)[C@H]1[C@H](O)C[C@@]2(C)[C@@H]3CC=C4[C@@H](C[C@H](O[C@@H]5O[C@H](CO)[C@@H](O)[C@H](O)[C@H]5O)C(=O)C4(C)C)[C@]3(C)C(=O)C[C@]12C` here?
The Potency was 6.11 µM (active).

Which Potency does the source give for `Nc1nc2c(c(=O)[nH]1)C[C@@H](CCc1ccc(C(=O)N[C@@H](CCC(=O)O)C(=O)O)cc1)CN2` here?
Its Potency is 0.0092 µM (active).

Which Potency does the source give for `COc1ccccc1Oc1c(NS(=O)(=O)c2ccc(C)cn2)nc(-c2ccncc2)nc1OC` here?
The Potency was “inactive”.

Which Potency does the source give for `O=c1cc(-c2cccc(O)c2)oc2c(O)c(O)ccc12` here?
The Potency was 16.4 µM (active).

Which Potency does the source give for `Cc1cc(N=Nc2ccc(S(=O)(=O)Nc3ccccn3)cc2)c(N)cc1O` here?
Its Potency is 2.59 µM (active).

With `C=C1C(=O)O[C@@H]2/C=C(/C)CC3C=C(C[C@H](OC(=O)/C(C)=C\C)[C@@H]12)C(=O)O3` (stereo partly drawn) as the molecule, how does the Potency read?
Its Potency is 2.55 µM (active).

Which Potency does the source give for `COc1cn(-c2ccc(-n3cccn3)cc2F)nc(-c2ccnn2-c2ccccc2)c1=O` here?
Its Potency is “inactive”.

Which Potency does the source give for `CCCNCCOc1ccc(NC(=O)c2c[nH]c3c2C(=O)CCC3)cc1F` here?
Its Potency is 2.91 µM (active).

For `COc1ccc(NS(=O)(=O)c2sc3ccc(Cl)cc3c2C)cc1N1CCNCC1`, which Potency is on record?
Its Potency is 14.6 µM (active).

Which Potency does the source give for `Cc1cc(F)ccc1[C@H]1C[C@@H](N2CCN3C(=O)CC[C@H]3C2)CCN1C(=O)N(C)[C@H](C)c1cc(C(F)(F)F)cc(C(F)(F)F)c1` here?
Its Potency is 5.17 µM (active).

With `COc1cc(/C=C/C(=O)OC2[C@H](O)CC(O)(C(=O)O)C[C@H]2O)ccc1O` (stereo partly drawn) as the molecule, how does the Potency read?
Its Potency is “inactive”.

Which Potency does the source give for `Cn1c(=O)c(F)c(Nc2ccc(I)cc2F)c2c(=O)n(CC(O)CO)cnc21` (stereo not drawn) here?
The Potency was 0.0259 µM (active).

With `COC(=O)C1=C(C)NC(C)=C(C(=O)OC(C)(C)CN(C)CCC(c2ccccc2)c2ccccc2)C1c1cccc([N+](=O)[O-])c1` (stereo not drawn) as the molecule, how does the Potency read?
Its Potency is 9.44 µM (active).

For `CC(=O)Nc1nc(C)c(-c2nc(N3CCCC(O)C3)no2)s1` (stereo not drawn), which Potency is on record?
Its Potency is 16.4 µM (active).

Which Potency does the source give for `C=C1C[C@@H]2CC[C@@]34C[C@H]5O[C@H]6[C@@H](O3)[C@H]3O[C@H](CC[C@@H]3O[C@H]6[C@H]5O4)CC(=O)C[C@@H]3[C@@H](OC)[C@@H](C[C@H](O)CN)O[C@H]3C[C@H]3O[C@@H](CC[C@@H]1O2)C[C@@H](C)C3=C` here?
Its Potency is 0.0005 µM (active).

With `CCN(CC)CCOCCOC(=O)C(CC)(CC)c1ccccc1` as the molecule, how does the Potency read?
The Potency was 23.1 µM (active).

Which Potency does the source give for `C[C@@H]1CCC2C(C)(C)[C@H](O)CC[C@]2(C)[C@@]12Cc1c(O)cc3c(c1O2)CN([C@@H](CCC(=O)O)C(=O)O)C3=O` (stereo partly drawn) here?
The Potency was “inactive”.

With `O[C@@](Cc1ncc(CC2(C(F)(F)F)CC2)[nH]1)(c1ccc(-n2cccn2)cc1)C(F)(F)F` as the molecule, how does the Potency read?
The Potency was 14.6 µM (active).

For `COc1cccc(NCCC2(c3ccccc3)CC(C)(C)OC(C)(C)C2)c1`, which Potency is on record?
The Potency was “inactive”.

Which Potency does the source give for `COC1C(=O)CCC2(CO2)C1(O)C1(C)OC1CC=C(C)C` (stereo not drawn) here?
Its Potency is “inactive”.
